# According to paper PMC4242493, “Sequence specificity incompletely defines the genome-wide occupancy of Myc”:
# The full ranking holds about 33,000 sequences; the median of “normalized occupancy” is about 0.075, and the highest 2% start at about 0.095. Shown is part of a subset that was picked to be rich in the highest values.
# Target: MaxL homodimer (Homo sapiens, UniProt P61244 1-160)
# Experiment: universal protein-binding microarray (PBM); PBS-based mixture, 10 nM His-tagged protein dimer, 2% milk, 200 ng/uL BSA, 50 ng/uL salmon testes DNA, 0.02% TX-100; detection with Alexa 488 anti-His antibody;; high values mean tight binding
# Conditions: protein: recombinant; tags: C-terminal His-tag (pET21a); chain copies: 2; dsDNA, one strand shown
# Method in brief: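 Arrays of the 'all 10-mer' universal design (Agilent 4 x 44 K) were exposed to 10 nM His-tagged protein dimer, stained with 10 ng/μL fluorophore-conjugated anti-His antibody and read on a GenePix 4400A to give a fluorescence intensity for each 8-mer. Binding occupancy is each intensity divided by the highest-ranked intensity.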
# Chain of MaxL homodimer (P61244 whole entry): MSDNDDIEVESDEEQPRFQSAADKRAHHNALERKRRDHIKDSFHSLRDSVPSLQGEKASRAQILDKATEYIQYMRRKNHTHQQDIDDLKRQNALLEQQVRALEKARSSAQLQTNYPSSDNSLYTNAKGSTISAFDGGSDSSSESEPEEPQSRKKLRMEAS
row,Sequence,binding signal [normalized occupancy]
1,ACAATGTC,0.079
2,ACATGGGT,0.1
3,CGGCAAGC,0.0718
4,CCCGTGAA,0.0812
5,AGCGTTGC,0.0728
6,CACACGAA,0.0853
7,CCGTGCTC,0.0737
8,ATGAGAGC,0.078
9,CTTTCTGC,0.0723
10,ATTATTTG,0.0793
11,CCGTTTGA,0.0729
12,AACGCGTC,0.0723
13,CATGCGGA,0.126
14,AAATGCTA,0.0773
15,GTCGTGGA,0.0856
16,AAACTCAT,0.0797
17,CCCTGGAA,0.0745
18,ACATGGGG,0.101
19,CAACATGA,0.0936
20,GGGTGTTA,0.0779
21,ACGACGAG,0.0759
22,CGTTTAGA,0.0747
23,CACCCGTA,0.0782
24,ACTCATGC,0.0969
25,CATCACCC,0.0788

row,Sequence,binding signal [normalized occupancy]
1,CGACCCAC,0.0808
2,CATTATTA,0.0832
3,ACTACTAT,0.0796
4,GATGCGGC,0.0788
5,ACACCTGT,0.0912
6,CCAATTGG,0.0757
7,TCCTAAGA,0.0773
8,CCCATGCC,0.0969
9,ATGAAGCG,0.0749
10,CTGAATCC,0.0737
11,ATGAACAA,0.0807
12,AGGTGATA,0.0839
13,CCGAACAA,0.0756
14,AAGCTATC,0.0722
15,TCATGTAA,0.0936
16,ACACATAA,0.082
17,CGTGGTCA,0.102
18,ACCCACCA,0.088
19,ACGCGCTG,0.077
20,CTAGCACA,0.0827
21,ACCACGGC,0.0743
22,CACGTGAA,0.231
23,CACGTACC,0.0843
24,GAACATGC,0.089
25,CGCCGAAA,0.0723

row,Sequence,binding signal [normalized occupancy]
1,ACTTGTAC,0.0751
2,ACATGAGC,0.0906
3,ACATGGTG,0.0914
4,AGGCAGTA,0.0728
5,CAGCACAC,0.0857
6,CCATAGCC,0.0762
7,ACTTGGTA,0.0735
8,AATGCGCG,0.0754
9,GTGAGGGA,0.0752
10,AGCATTTC,0.0792
11,GACCACCA,0.0803
12,CACGTGGG,0.707
13,CTAGCTCA,0.0759
14,GAACACGA,0.0948
15,TGATAGAA,0.0854
16,GATGACTA,0.0757
17,AGCATTGA,0.0777
18,TACCTTGA,0.0849
19,ACGTGAGC,0.107
20,GGGCTGTA,0.0762
21,CGGTGTAC,0.0764
22,ACACATAT,0.0874
23,AAGGAAAG,0.0804
24,ATGCGCGA,0.0781
25,ACTGCTTC,0.0747

row,Sequence,binding signal [normalized occupancy]
1,CTCCCGCC,0.0726
2,CTACGCCA,0.0777
3,AGATGTAC,0.0766
4,CTTATTAC,0.0796
5,AACGTGGG,0.114
6,GGTGCGGA,0.0762
7,ACATGTAA,0.0953
8,ATGACGCG,0.0781
9,GGGCATGA,0.087
10,ATGCTCCA,0.0829
11,CGAGATGC,0.078
12,AATCTAAC,0.0749
13,ACGTCTTG,0.0724
14,AAATGCAT,0.079
15,ACCATGCG,0.136
16,CAATGTGA,0.0948
17,ACCACACT,0.0849
18,CAACGCGA,0.0767
19,CCCTAACC,0.0758
20,ATGACGTG,0.0885
21,AAGTGGAA,0.072
22,AGAATGTG,0.0881
23,CGTGATCC,0.0811
24,CAAGCATC,0.0744
25,ACGTGGAA,0.108

row,Sequence,binding signal [normalized occupancy]
1,CTTAACCC,0.0738
2,AAACGCGT,0.08
3,ACGCACAT,0.0968
4,ATAACGCC,0.0792
5,ATTGGCAG,0.0726
6,CACATACG,0.0784
7,CTTGGTCC,0.0723
8,ATCATATC,0.0861
9,ACACGAGC,0.0815
10,AATAACCC,0.0806
11,ACATGGAT,0.101
12,GTGCATAA,0.0861
13,ATGTGCAC,0.0959
14,TAAGTACA,0.0831
15,GCATGGCC,0.0963
16,CACGAGAA,0.0893
17,ATAAATAG,0.0754
18,GATGGCCA,0.0755
19,AGCTGTTA,0.0759
20,AGGCGTCG,0.0733
21,CTCAACAA,0.0728
22,AGTATTAT,0.0827
23,CCGTTCTC,0.0814
24,AGCATACT,0.0804
25,CATTGACG,0.0792

row,Sequence,binding signal [normalized occupancy]
1,GGGCGTTA,0.0774
2,ACAATAGA,0.0762
3,GATCTTGC,0.0794
4,TCTAGCCA,0.0723
5,AGTGCATC,0.0772
6,AATTGCCA,0.0744
7,CACGTGCC,0.521
8,ACACTCTG,0.0741
9,CATGTGGG,0.144
10,ATGCACGG,0.0875
11,ACCACGAA,0.0771
12,AGCATTCC,0.0752
13,CAAGTGGG,0.0807
14,GCGTGAGA,0.0965
15,AAGTGCAC,0.0774
16,ACTAACAA,0.0766
17,AAAGGTGT,0.0816
18,ACACGATA,0.0824
19,GTGTGATA,0.0856
20,AAATAAAA,0.079
21,AACGCGAC,0.0746
22,AAACGTTT,0.0755
23,CAGCCGCA,0.0718
24,CAGGCTGA,0.0746
25,GGACGGCA,0.0718

row,Sequence,binding signal [normalized occupancy]
1,AAAGCATA,0.0783
2,GCGTGGAC,0.0976
3,ACCCACGT,0.0984
4,TCATGGCA,0.0816
5,TACATACA,0.092
6,GATGTGCA,0.0814
7,GGGTGACC,0.0751
8,CATGCGAG,0.0975
9,CACACGCG,0.124
10,ACGTGCAC,0.113
11,CATGTGTA,0.131
12,AATGAGGG,0.0862
13,AGTGTTAC,0.0737
14,ACATGCCG,0.103
15,ACTAGTTA,0.0749
16,ACCGCATA,0.0828
17,CAATGCAC,0.0848
18,AATCGGGA,0.0782
19,GCTTACCA,0.0723
20,CAAAATTG,0.0748
21,CCTTGCGA,0.0752
22,AAGCGTGT,0.0967
23,TCAGCTGA,0.0752
24,CGCCATGC,0.0988
25,GACGTTTA,0.0757

row,Sequence,binding signal [normalized occupancy]
1,ACACGCGT,0.13
2,GCGCACGA,0.093
3,ATGCGCAT,0.102
4,AGCATGAC,0.0962
5,CAGCATCG,0.0732
6,CATATGCC,0.095
7,CGTGGTTC,0.0858
8,AAGCATAC,0.0751
9,TCCACGCA,0.0885
10,AACGTTGC,0.0766
11,GATGCCGA,0.0738
12,ACCATGAC,0.0839
13,AATGCGAC,0.0782
14,CAGATGGG,0.0837
15,AATTTTCT,0.0797
16,CAGAACTA,0.0728
17,GCTATACA,0.0815
18,AAGGTGCC,0.0753
19,ACAAATGT,0.079
20,ATGAAGGG,0.0755
21,GCGTGGGA,0.125
22,CTGCGGCA,0.0732
23,CATGTGTC,0.125
24,ATACGTGA,0.081
25,TACCTTAA,0.072

row,Sequence,binding signal [normalized occupancy]
1,ACATGCCT,0.0828
2,ACCGGTTA,0.0751
3,CCCATCTA,0.0745
4,TAGCGTGA,0.0905
5,CGACATTC,0.0758
6,AAGCGTGG,0.121
7,ACGTATTA,0.0818
8,ATGTGCAA,0.0875
9,CACCACGA,0.082
10,CATGCCGC,0.105
11,CATGCTGA,0.112
12,CATGCATG,0.121
13,CCACCTGA,0.099
14,CGTGTATA,0.0906
15,GGCATGCA,0.109
16,TCGACAGA,0.0736
17,ACTTGACA,0.0819
18,ACGAGGTC,0.0849
19,CACCACGG,0.0774
